For part of these data: Measured potencies and affinities stand elsewhere.
What was measured:
Design in all cases: scale not given: direction of the effect not stated beside the values
[1] = biological target: Protein translocase subunit SecA (Escherichia coli (strain K12)) (UniProt P10408); test: Assay to Identify E. coli SecA ATPase Inhibitors; assay type: functional; conditions: 30 µM
[2] = biological target: T1, Ubiquitin-activating enzyme e1, putative (Leishmania donovani (strain BPK282A1)) (UniProt E9BSI1); test: Leishmania donovani Ubiquitin Activating Enzyme (LdE1); assay type: functional; conditions: 30 µM
T1 sequence (whole entry): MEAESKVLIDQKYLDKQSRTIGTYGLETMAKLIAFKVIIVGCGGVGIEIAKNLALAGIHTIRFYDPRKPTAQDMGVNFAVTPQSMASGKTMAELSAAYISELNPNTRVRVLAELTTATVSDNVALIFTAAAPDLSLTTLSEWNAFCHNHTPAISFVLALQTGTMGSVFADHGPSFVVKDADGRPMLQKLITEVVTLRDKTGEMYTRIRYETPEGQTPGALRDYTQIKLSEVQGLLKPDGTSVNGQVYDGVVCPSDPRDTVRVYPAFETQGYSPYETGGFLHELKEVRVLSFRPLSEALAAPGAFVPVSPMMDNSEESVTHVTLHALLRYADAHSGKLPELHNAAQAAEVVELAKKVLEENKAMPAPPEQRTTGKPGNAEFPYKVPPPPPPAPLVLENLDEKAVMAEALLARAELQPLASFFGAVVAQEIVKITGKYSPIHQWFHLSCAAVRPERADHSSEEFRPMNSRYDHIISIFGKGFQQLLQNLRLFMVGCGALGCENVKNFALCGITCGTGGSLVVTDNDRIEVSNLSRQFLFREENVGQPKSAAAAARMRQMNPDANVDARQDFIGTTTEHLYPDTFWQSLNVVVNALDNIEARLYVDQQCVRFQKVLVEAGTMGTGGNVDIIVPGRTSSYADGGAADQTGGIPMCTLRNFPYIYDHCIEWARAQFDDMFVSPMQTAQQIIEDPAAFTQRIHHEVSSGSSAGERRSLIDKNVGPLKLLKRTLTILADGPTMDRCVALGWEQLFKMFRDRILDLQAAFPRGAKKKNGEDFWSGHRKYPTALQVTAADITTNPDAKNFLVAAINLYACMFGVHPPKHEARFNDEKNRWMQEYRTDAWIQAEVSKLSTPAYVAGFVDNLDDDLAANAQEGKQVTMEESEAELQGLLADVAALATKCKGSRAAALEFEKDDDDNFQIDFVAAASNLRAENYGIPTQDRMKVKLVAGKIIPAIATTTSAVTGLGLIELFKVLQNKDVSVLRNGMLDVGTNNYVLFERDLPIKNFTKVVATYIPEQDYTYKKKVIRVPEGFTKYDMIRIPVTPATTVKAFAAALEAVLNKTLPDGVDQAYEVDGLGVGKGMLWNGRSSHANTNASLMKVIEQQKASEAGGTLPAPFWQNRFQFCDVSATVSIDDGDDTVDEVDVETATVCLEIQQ

[3] = biological target: AMP-activated protein kinase, AMPK (Homo sapiens) (UniProt P54646+O43741+P54619+Q9UGJ0+Q9Y478+Q13131+Q9UGI9); test: AMP-dependent Kinase enzyme assay. An in vitro enzyme assay that detects ADP turnover that is directly proportional to AMPK activity. This uses naive AMPK that is activated during the assay with MK-8722; assay type: functional; conditions: 30 µM
[4] = biological target: Sialic acid-binding Ig-like lectin 9 (Homo sapiens) (UniProt Q9Y336); test: Hs-Siglec9 ALPHAscreen SOP 20170721; conditions: 10 µM
Trypanosoma cruzi = test: Trypanosoma cruzi phosphomannomutase and mannose-1-phosphate guanylyltransferase assay; assay type: functional; conditions: 10 µM
[5] = biological target: T2, Arginase-2, mitochondrial (Homo sapiens) (UniProt P78540); test: in vitro enzyme assay to detect the production of urea directly proportional to the activity of Arginase II; assay type: functional; conditions: 33.3 µM; further: in the data most compounds retested in dose-response had high values
T2 sequence (whole entry): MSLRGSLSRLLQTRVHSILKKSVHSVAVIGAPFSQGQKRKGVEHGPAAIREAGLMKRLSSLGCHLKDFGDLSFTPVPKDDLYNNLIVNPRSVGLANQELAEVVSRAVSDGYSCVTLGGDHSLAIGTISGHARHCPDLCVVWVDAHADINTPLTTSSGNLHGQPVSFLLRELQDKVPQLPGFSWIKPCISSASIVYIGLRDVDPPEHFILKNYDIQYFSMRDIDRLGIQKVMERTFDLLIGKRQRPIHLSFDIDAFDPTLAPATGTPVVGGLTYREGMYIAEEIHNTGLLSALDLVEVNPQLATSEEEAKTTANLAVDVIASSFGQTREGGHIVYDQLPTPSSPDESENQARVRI

[6] = biological target: T3, Proteasome subunit beta (Trypanosoma cruzi) (UniProt O96673); test: Trypanosoma cruzi proteasome chymotrypsin-like activity (TcProtChymo) assay.; further: in the data most compounds retested in dose-response had high values; assay type: functional; conditions: 9.37 µM
T3 sequence (whole entry): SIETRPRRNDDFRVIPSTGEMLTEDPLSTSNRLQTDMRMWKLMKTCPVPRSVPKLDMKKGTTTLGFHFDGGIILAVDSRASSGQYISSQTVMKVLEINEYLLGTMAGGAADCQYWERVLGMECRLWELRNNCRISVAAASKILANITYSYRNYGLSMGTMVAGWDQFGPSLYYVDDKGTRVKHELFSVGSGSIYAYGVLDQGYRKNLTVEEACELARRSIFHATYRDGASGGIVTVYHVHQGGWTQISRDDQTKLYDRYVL

Homo sapiens = species: Homo sapiens; test: To identify inhibition of the IFN signalling (Jak-Stat) pathway via expression of an eGFP reporter gene under the control of an IFN-stimulated response element (ISRE) containing MxA promoter.; assay type: functional; conditions: 30 µM
[7] = biological target: T4, Tyrosyl-tRNA synthetase, putative (Trypanosoma cruzi (strain CL Brener)) (UniProt Q4DSP6); test: Trypanosoma cruzi tyrosyl tRNA synthetase (TcYRS) _High Tyrosine SOP; assay type: functional; conditions: 30 µM; further: in the data most compounds retested in dose-response had high values
T4 sequence (whole entry): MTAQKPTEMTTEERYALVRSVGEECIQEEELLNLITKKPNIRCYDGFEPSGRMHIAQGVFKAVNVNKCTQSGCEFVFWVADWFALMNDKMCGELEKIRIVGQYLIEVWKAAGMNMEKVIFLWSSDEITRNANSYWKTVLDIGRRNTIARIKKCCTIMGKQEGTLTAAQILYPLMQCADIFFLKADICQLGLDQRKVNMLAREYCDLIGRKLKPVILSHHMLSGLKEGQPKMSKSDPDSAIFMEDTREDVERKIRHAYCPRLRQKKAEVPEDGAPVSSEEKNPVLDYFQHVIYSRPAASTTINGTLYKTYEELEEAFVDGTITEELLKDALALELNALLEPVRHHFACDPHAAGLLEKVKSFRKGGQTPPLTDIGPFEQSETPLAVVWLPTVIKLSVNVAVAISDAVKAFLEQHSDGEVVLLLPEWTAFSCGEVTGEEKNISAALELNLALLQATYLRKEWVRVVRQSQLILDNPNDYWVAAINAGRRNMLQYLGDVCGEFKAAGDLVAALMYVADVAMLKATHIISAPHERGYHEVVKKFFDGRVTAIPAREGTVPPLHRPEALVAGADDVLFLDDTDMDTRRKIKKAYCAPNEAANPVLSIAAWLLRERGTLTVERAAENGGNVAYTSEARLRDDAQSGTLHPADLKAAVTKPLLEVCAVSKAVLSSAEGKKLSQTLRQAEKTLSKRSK

[8] = biological target: T4, Tyrosyl-tRNA synthetase, putative (Trypanosoma cruzi (strain CL Brener)); test: Trypanosoma cruzi tyrosyl tRNA synthetase (TcYRS) SOP; assay type: functional; conditions: 30 µM
[9] = biological target: Chromo domain-containing protein 1 (Saccharomyces cerevisiae (strain ATCC 204508 / S288c) (Baker's yeast)) (UniProt P32657); test: ScCHD-1 Enzyme Inhibition Assay; assay type: functional; conditions: 30 µM; further: in the data most compounds retested in dose-response had high values
Sequence of Chromo domain-containing protein 1 (Saccharomyces cerevisiae (strain ATCC 204508 / S288c) (Baker's yeast)) (P32657 whole entry, the tested form may be a part): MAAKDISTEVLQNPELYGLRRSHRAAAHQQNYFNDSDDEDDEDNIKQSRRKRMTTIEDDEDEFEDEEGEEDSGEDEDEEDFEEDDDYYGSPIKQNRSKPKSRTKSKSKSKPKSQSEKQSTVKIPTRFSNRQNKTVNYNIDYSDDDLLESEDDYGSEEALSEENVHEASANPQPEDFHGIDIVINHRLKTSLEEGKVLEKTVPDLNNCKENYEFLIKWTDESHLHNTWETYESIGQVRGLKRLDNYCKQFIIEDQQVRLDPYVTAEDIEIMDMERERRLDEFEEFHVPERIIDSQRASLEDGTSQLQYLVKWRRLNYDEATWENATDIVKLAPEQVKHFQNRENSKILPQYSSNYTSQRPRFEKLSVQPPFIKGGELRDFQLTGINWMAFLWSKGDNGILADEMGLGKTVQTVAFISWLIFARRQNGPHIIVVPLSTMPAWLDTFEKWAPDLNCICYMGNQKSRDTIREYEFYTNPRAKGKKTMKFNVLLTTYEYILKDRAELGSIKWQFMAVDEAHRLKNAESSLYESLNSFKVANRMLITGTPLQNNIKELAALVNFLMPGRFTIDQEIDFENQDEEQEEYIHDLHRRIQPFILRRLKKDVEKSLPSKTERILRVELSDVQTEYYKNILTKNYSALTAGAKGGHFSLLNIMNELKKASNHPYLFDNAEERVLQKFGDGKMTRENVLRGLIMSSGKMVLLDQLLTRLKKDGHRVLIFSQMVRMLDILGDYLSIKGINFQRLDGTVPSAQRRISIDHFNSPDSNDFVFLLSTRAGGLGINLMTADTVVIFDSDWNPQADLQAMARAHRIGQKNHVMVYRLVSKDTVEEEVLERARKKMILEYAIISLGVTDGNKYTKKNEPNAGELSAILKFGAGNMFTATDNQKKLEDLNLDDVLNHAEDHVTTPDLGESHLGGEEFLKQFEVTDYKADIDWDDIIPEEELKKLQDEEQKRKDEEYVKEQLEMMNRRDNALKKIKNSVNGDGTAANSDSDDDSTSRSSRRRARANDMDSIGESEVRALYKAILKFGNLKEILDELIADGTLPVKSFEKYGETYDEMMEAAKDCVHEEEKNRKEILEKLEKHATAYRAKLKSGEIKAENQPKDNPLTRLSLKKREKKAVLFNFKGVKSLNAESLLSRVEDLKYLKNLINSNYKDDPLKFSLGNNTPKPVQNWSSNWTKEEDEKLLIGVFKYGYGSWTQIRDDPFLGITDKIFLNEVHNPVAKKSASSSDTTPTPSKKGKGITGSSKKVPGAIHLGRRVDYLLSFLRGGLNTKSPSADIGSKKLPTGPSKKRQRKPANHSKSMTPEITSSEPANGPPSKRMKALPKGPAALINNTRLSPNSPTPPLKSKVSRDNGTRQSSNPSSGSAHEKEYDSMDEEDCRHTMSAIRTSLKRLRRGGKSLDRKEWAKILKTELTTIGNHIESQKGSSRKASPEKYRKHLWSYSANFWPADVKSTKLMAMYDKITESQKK

Sequence of Protein translocase subunit SecA (Escherichia coli (strain K12)) (P10408 whole entry): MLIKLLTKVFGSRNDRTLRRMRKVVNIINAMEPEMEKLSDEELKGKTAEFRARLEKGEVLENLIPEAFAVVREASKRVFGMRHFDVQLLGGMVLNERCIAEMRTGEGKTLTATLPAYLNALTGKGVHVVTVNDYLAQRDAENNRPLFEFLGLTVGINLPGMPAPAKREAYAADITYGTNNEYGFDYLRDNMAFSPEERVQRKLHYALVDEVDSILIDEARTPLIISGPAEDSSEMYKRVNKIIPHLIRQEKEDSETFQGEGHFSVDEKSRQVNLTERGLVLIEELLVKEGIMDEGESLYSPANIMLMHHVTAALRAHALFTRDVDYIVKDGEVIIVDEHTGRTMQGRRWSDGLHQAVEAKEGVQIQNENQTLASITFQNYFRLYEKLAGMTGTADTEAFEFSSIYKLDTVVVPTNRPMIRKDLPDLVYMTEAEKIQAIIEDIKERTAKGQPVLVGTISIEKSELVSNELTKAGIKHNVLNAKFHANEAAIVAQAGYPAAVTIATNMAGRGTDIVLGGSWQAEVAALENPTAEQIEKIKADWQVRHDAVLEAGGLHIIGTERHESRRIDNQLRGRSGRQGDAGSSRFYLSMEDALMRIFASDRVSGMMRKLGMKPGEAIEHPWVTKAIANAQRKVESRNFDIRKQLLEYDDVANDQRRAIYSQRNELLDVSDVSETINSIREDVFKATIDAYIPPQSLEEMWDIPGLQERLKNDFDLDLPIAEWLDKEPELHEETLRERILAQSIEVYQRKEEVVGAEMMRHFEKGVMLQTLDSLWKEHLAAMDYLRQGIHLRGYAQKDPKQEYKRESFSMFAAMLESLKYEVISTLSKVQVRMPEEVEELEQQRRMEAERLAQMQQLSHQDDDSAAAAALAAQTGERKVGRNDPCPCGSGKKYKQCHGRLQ
Sequence of Sialic acid-binding Ig-like lectin 9 (Homo sapiens) (Q9Y336 whole entry): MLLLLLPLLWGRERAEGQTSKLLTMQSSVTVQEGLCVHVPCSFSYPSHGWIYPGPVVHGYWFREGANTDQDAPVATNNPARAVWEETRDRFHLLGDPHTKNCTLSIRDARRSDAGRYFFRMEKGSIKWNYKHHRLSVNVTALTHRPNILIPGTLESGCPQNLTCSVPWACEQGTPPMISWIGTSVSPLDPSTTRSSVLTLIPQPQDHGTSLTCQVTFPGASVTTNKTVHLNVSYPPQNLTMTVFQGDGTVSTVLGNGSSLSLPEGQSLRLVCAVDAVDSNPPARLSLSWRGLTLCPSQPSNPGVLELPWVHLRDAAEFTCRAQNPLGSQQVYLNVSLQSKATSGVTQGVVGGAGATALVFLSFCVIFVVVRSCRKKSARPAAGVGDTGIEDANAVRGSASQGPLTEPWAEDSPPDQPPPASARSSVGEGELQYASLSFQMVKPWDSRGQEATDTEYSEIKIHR

| SMILES | Percent Effect [1] | Percent Effect [2] | Percent Effect [3] | Percent Effect [4] | Percent Effect (Trypanosoma cruzi) | Percent Effect [5] | Percent Effect [6] | Percent Effect (Homo sapiens) | Percent Effect [7] | Percent Effect [8] | Percent Effect [9] |
| --- | --- | --- | --- | --- | --- | --- | --- | --- | --- | --- | --- |
| CCn1cc(CN2CCCn3nc(CNC(=O)C4CCC4)cc3C2)cn1 | -2.37% | 10.4% | 0.185% | 10.6% | 4.42% | -6.9% | 18.5% | -4.18% | 6.45% | 13.6% | -3.28% |
| CSc1ccc(-c2nc(CN3CCC(NC(C)=O)C3)c(C)o2)cc1 (configuration not stated) | -6.31% | -5.41% | 0.887% | -0.709% | -4.25% | -3.33% | 2.93% | 18.4% | 4.76% | 7.32% | -1.88% |
| CC(C(=O)N1CCCN(c2ncccc2C#N)CC1)n1ccnc1 (configuration not stated) | -2.42% | 21.1% | 0.0866% | -9.53% | 5.13% | -1.08% | 7.19% | 14% | 10.3% | 18.5% | -9.73% |
| CCc1noc(CNc2ccc(C(=O)N3CCCC(C)C3)cc2C)n1 (configuration not stated) | -4.09% | 0% | 2.37% | 9.47% | 1.69% | 3.2% | 3.88% | 9.39% | 4.85% | 2.44% | -8.29% |
| CCNC(=O)N1CCCC(c2noc(CC)n2)C1 (configuration not stated) | -3.36% | 13% | 3.81% | 9.2% | 4.6% | 3.16% | 5.09% | 7.39% | 5.71% | 11.8% | -13.2% |
| Cn1ccc(CN2CCC(CO)CC2)cc1=O | -3.9% | -1.27% | 2.26% | 0.971% | -4.41% | 2.8% | 1.03% | 26.1% | -2.08% | 10.1% | -1.56% |
| Cc1nc(C)n(C2CCCN(C(=O)CCCn3ccnc3)C2)n1 (configuration not stated) | -8.21% | 0% | 0.109% | 0.244% | -3.91% | 2.92% | 10.4% | 5.38% | 4.95% | 3.66% | -1.65% |
| Cc1ccc(OC2(C(=O)O)CCN(C(=O)c3nc(C)oc3C)CC2)cn1 | -6.7% | 0% | – | -0.0712% | 4.17% | 1.05% | -1.2% | -9.04% | 2.66% | 4.88% | 1.11% |
